Compounds with a hit are over-represented: about 21% of the library has one in this group of screens.
Pf growth 96h: Primary qHTS for delayed death inhibitors of the malarial parasite plastid, 96 hour incubation | P. falciparum luciferase reporter growth, 96 h | Potency, µM (doses to about 28.7 µM), most hits filed as inhibitors | 320,000 compounds, 6.9% hits; active means well fitted inhibition curve with a large enough effect; inconclusive means small, poorly fitted or top-dose-only effect, or another doubt; inactive means no such curve, though single readings can be large or run the other way
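Compounds incubated with erythrocytes infected by luciferase-expressing P. falciparum (2% hematocrit, 0.05% parasitemia final) for 96 hours, 37 C in 5% CO2. Growth inhibition scored as decreased luciferase luminescence.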
Pf growth 48h: Primary qHTS for delayed death inhibitors of the malarial parasite plastid, 48 hour incubation | AID 504832, 2011 | P. falciparum luciferase growth in erythrocytes, 48 h | Potency, µM (highest dose often 28.7 µM), usual class: inhibitors | 310,000 compounds, 5.9% hits; active means well fitted inhibition curve with a large enough effect; inconclusive means small, poorly fitted or top-dose-only effect, or another doubt; inactive means no such curve, though single readings can be large or run the other way
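Parasite viability was followed by luminescence of a genomically integrated firefly luciferase. Cultures held 0.1% parasitemia at 2% hematocrit (final), incubated under 5% CO2 at 37 C.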
NS1 inh: qHTS Assay for Inhibitors of Influenza NS1 Protein Function | Potency, µM (titrated, usually from 46.1 µM) | 270,000 compounds, 0.4% hits; further: actives are rising curves; nearly all actives have a fitted effect of over 50% in size
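A cell-based growth assay was used: compounds that relieve NS1-induced slow growth of budding yeast raise OD600. Assay medium was yeast nitrogen base with ammonium sulphate and -URA supplement, pH 6.0, with 2% galactose.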
Shiga inhibitor: A qHTS for Small Molecule Inhibitors of Shiga Toxin; Vero cells, Shiga toxin protein synthesis inhibition reporter; inhibition, % at 38.7 µM; 290,000 compounds, 9.2% hits; AID 2315, 2010; in the data active means inhibition mostly above about 28%, no sharp cut-off; inactive means mostly below about 43%
SARS PLP yeast: qHTS of Yeast-based Assay for SARS-CoV PLP; S. cerevisiae expressing SARS-CoV PLpro, growth rescue; Potency, µM (doses to about 32.9 µM), hits mostly activators; 330,000 compounds, 0.19% hits; further: nearly all actives have a fitted effect of over 55% in size
CHX counter: Cycloheximide Counterscreen for Small Molecule Inhibitors of Shiga Toxin; AID 2314, 2010; 300,000 compounds, 12% hits; max response, %; cell reporter, cycloheximide protein synthesis inhibition counterscreen; in the data active means max response mostly above about 13%, no sharp cut-off; inactive means mostly below about 14%; further: read at 38.3 µM for the half of the compounds with a filed dose
A number is an active result; - = inactive; ? = inconclusive; . = no result given; + = active, no number; [ ] = dose if it differs, or a comment. Unless noted, the call rests on the fitted dose curve.

SMILES	Pf growth 96h	Pf growth 48h	NS1 inh	Shiga inhibitor	SARS PLP yeast	CHX counter
COc1ccc(NC(=O)c2ccc(-c3nn(C)c(=O)c4ccccc34)cc2)cc1	-	-	-	-	-	-
O=C(NCCCN1CCOCC1)c1ccc(Cl)cc1Cl	-	?	-	-	-	17
COC(=O)c1ccc(COC(=O)c2cccn2C)o1	-	-	-	139.7	-	23.7
CCCCCc1cc(=O)oc2c(C(CCN3CCCC(C)C3)c3ccc4c(c3)OCO4)c(OC)cc(OC)c12 (stereo not given)	4.15µM	7.38µM	-	-	-	-
CCOc1ccc(S(=O)(=O)N(C)CCO)cc1-c1nc2c(C(C)(C)C)nn(C)c2c(=O)[nH]1	-	11.7µM	-	-	-	-
CCOC(=O)CCCSc1nc(-c2ccc3c(c2)OCO3)cc(C(F)(F)F)c1C#N	-	-	-	-	-	-
COc1ccccc1-c1c(C)oc2c(CN3CCCCC3C)c(O)ccc2c1=O (stereo not given)	?	?	-	-	-	-
CN(C(=O)c1ccc(NC(=O)Cc2cccc(NC(=O)C3CCN(C(=O)C4CCCC4)CC3)c2)cc1)C1CCCC1	?	?	.	.	-	.
CCCCC/C=C\C/C=C\C/C=C\C/C=C\CCCC(=O)C(F)(F)F	.	.	.	-	.	-
Cn1c(C(=O)N2CCN(C(=O)c3ccco3)CC2)cc2c(=O)n3ccccc3nc21	4.65µM	-	-	-	-	-
COc1ccc(-n2cc(C(=O)c3cc(Cl)ccc3O)cc(C#N)c2=O)cc1	7.4µM	?	.	-	-	-
O=C(NCCc1cccs1)C1CC(c2c(Cl)cccc2Cl)=NO1 (stereo not given)	?	-	-	-	-	39.8
Cc1ccc(O)c(Cn2nnc3ccccc32)c1	?	10.4µM	.	.	-	.
Cc1cc(OCc2cc(C(=O)NCc3csc(C(C)C)n3)no2)cc(C)c1Cl	-	-	-	-	-	20.0
CCCn1c(N)c(C(=O)CSc2nc(C)cs2)c(=O)[nH]c1=O	.	-	-	-	-	-
Cc1ccccc1C(=O)N1CCN(c2ccc(NC(=O)Cc3ccccc3)cc2)CC1	?	?	-	-	-	-
Cc1ccc(/C=C/S(=O)(=O)Nc2ccc(C)cc2)cc1	-	?	.	-	-	-
Cc1ccc(-n2c(SCC(=O)N3CCN(c4ccccn4)CC3)nnc2N2CCCC2)cc1	8.3µM	9.3µM	.	.	-	.
O=C(Cc1ccccc1)NCC(=O)N/N=C/c1cccs1	-	-	-	-	-	-
CCCn1ccnc1SC(C)C(=O)Nc1c(C)n(C)n(-c2ccccc2)c1=O (stereo not given)	-	?	.	.	-	.
O=C(NCc1ccc(Cl)cc1)c1cc(-c2cccs2)on1	?	-	-	-	-	-
CCC1CCCCN1C(=O)COC(=O)c1cc(C)nc2ccccc12 (stereo not given)	?	?	.	.	-	.
COc1ccccc1NC(=O)C(=O)Nc1ccccn1	-	-	-	94	-	76
Cc1cccc(NC(=O)CSc2nnc(CNC(=O)c3ccc(S(=O)(=O)N(C)C)cc3)n2-c2ccc(F)cc2)c1	?	-	-	-	-	-
CC(=O)Nc1ccc(/C(C)=N/NC(=O)c2ccc(F)cc2)cc1	-	-	-	+	-	24
SMILES	Pf growth 96h	Pf growth 48h	NS1 inh	Shiga inhibitor	SARS PLP yeast	CHX counter
Cc1ccc(S(=O)(=O)NCCOc2cc(C)ccc2C)cc1	?	-	-	-	-	-
CC(C)CC(=O)Nc1nnc(CCc2ccccc2)s1	-	-	-	-	-	-
Cc1ccc(C2=C/C(=C/c3cccs3)C(=O)O2)cc1	?	-	-	-	-	22
O=C1C2C3c4ccccc4C(c4ccccc43)C2C(=O)N1Cc1ccco1 (stereo not given)	-	-	-	-	-	-
CCOc1ccc(C(=O)Nc2ncn[nH]2)cc1	2.1µM	-	-	-	-	-
CCC(C)C(=O)Nc1nnc(CCc2ccccc2)s1 (stereo not given)	-	-	-	-	-	19
CC(=O)/C=C/c1ccc2ccccc2n1	?	?	-	-	-	22
Cc1cccc(N2CC(C(=O)Nc3cccc(S(=O)(=O)N4CCCCC4)c3)CC2=O)c1C (stereo not given)	?	?	.	.	-	.
COc1cccc(CNS(=O)(=O)c2ccc3c(c2)oc(=O)n3C)c1	-	-	-	-	-	-
Cc1ccnc(NC(=O)CS(=O)(=O)Cc2ccccc2)c1	.	-	-	-	-	-
O=C1CCC(C(=O)N2CCCC2)CN1Cc1cccc(C(F)(F)F)c1 (stereo not given)	-	-	-	-	-	-
O=C(Nc1nc2ccsc2c(=O)s1)c1ccc(F)cc1Cl	-	-	-	73	-	33
COc1ccc(NC(=O)C2(c3ccc(NC(=O)c4ccc(OC(C)=O)cc4)cc3)CCCC2)cc1	-	-	-	-	-	-
COc1ccc(S(=O)(=O)N2CCC(C(=O)N[C@H](C(=O)NCc3ccco3)C(C)C)CC2)cc1	-	-	-	-	-	-
Brc1ccc(-c2csc(Nc3nc(-c4ccc(Br)cc4)cs3)n2)cc1	?	?	?	-	-	22
CCc1nnc(NC(=O)C(CC)c2ccccc2)s1 (stereo not given)	-	-	-	-	-	-
CCn1c(NC(=O)c2cccc(Cn3cc(Cl)cn3)c2)nc2ccccc21	?	10µM	-	-	-	-
COc1ccc(/C=N/OC(=O)Nc2ccccc2OC)cc1	-	-	-	94	-	42
COc1ccc(C(=O)Cc2nnc(C)s2)cc1	-	-	-	105	-	48
Cn1cccc1CC(=O)NNC(=S)NC(=O)c1ccccc1Br	?	?	.	-	-	-
O=[N+]([O-])c1cnn(-c2nc(-c3ccco3)cc(C(F)(F)F)n2)c1	12µM	-	.	-	-	-
COc1cc2[nH]c(C(=O)N3CCC(Cc4ccccc4)CC3)cc2c(OC)c1OC	3.7µM	3.3µM	-	-	-	-
COc1cccc(-c2cc(C(=O)Nc3ccncc3)c3ccccc3n2)c1	?	0.74µM	-	-	-	-
O=[N+]([O-])c1ccccc1/C=N/N1CCN(c2ccccn2)CC1	-	-	-	47	-	37
Cc1cc(Nc2ccccc2)nn1C(=O)c1ccc(Cl)cc1	.	-	-	156	-	49
SMILES	Pf growth 96h	Pf growth 48h	NS1 inh	Shiga inhibitor	SARS PLP yeast	CHX counter
COc1ccc(CCn2c(=N)c(C(=O)NCc3ccco3)cc3c(=O)n4ccccc4nc32)cc1	?	2.9µM	-	-	-	-
CCOc1ccc2nc(C(C)O)[nH]c2c1 (stereo not given)	.	-	-	-	-	-
C/C(=N\NC(=O)c1ccccc1Br)c1ccc(N2CCOCC2)cc1	-	-	.	-	-	-
Cc1cccc(C(=O)NCCN2CCOCC2)c1[N+](=O)[O-]	-	-	-	-	-	-
CC(C)SC1=NC(C)(C)C=C(/C=C/c2c(Cl)cccc2Cl)N1	3.3µM	.	-	-	-	-
COc1ccc(-c2noc(C3CCCN(C(=O)c4cccc(F)c4)C3)n2)cc1 (stereo not given)	-	-	-	.	-	-
O=C1[C@@H]2[C@@H](C(=O)N1c1ccc(OCc3ccccc3)cc1)[C@@H]1c3ccccc3[C@@H]2[n+]2ccccc21	.	.	-	.	.	.
CC1Cc2ccccc2N1C(=O)CSc1ncc(-c2ccc(F)cc2)n1C (stereo not given)	-	-	-	74.9	?	61.0
CC1=CC(=O)C=C(C)C1=NOC(=O)/C=C\c1ccccc1	-	-	-	-	-	-
CCn1c(SCC(=O)Nc2nnc(C)s2)nc2c(c1=O)SC(C)C2 (stereo not given)	-	?	-	-	-	-

Compound activity deposited in PubChem BioAssay by National Center for Advancing Translational Sciences (NCATS).
